Compound activity (PubChem BioAssay)
Shown are actives, neighbours in structure and some others; about 21% of the full set was active somewhere.
AMA1 RON2 block = inhibitors of Plasmodium falciparum AMA1-RON2 interaction | AlphaScreen AMA1-biotinylated RON2 peptide binding | Potency, µM (top dose mostly 58.2 µM), for inactives: at the top dose activity change, negative = inhibition, hits mostly inhibitors | 360,000 tested, 0.2% active;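 also: potency is read from the fitted curve at half-maximal effect; 0% = vehicle wells and -100% = peptide control; nearly all actives have a fitted effect of over 45% in size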
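AMA1 (3D7) with his tag at 25 nM final met compounds first, then biotinylated RON2 peptide at 25 nM; detection used donor plus acceptor beads, 10 µg/mL apiece, read by AlphaScreen after 30 min at room temperature.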
Pf growth 48h = inhibits P. falciparum growth in the first generation, 48 h. P. falciparum luciferase growth in erythrocytes, 48 h. Potency, µM (highest dose often 28.7 µM), inactives show top-dose activity change, negative = inhibition, actives largely listed as inhibitors. 310,000 tested, 5.9% active; also: potency is read from the fitted curve at half-maximal effect; % is scaled to controls: 0 for no effect and ±100 for the full control effect
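Firefly luciferase activity from engineered P. falciparum reports growth; inhibitors lower the luminescent signal. Cultures contained 2% hematocrit erythrocytes at 0.1% final parasitemia.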
CHX counter = counter-screen hit for Shiga toxin inhibitors, cycloheximide; cell reporter, cycloheximide protein synthesis inhibition counterscreen; max response, %; 300,000 tested, 12% active; in the data active = max response mostly above about 13%, no sharp cut-off; inactive = mostly below about 14%; also: read at 38.3 µM for the half of the compounds with a filed dose; 0% is about no effect
Pf growth 96h = P. falciparum growth inhibition at 96 hour, primary screen for plastid delayed-death inhibitors | P. falciparum luciferase reporter growth, 96 h | Potency, µM (highest dose often 28.7 µM), inactives show at the highest dose activity change, negative = inhibition, hits mostly inhibitors | 320,000 tested, 6.9% active; also: potency is read from the fitted curve at half-maximal effect; % is scaled to controls: 0 for no effect and ±100 for the full control effect
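Infected RBCs, 2% Hct / 0.05% parasitemia final; luciferase-reporter P. falciparum; cpd 96 h, 37 C, 5% CO2; luciferase detection reagent; luminescence.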
Shiga toxin inh = Shiga toxin inhibition | 290,000 tested, 9.2% active | Vero cells, Shiga toxin protein synthesis inhibition reporter | inhibition, % at 38.7 µM | AID 2315; in the data active = inhibition mostly above about 28%, no sharp cut-off; inactive = mostly below about 43%; also: 0% is about no effect
HCV inhibitor = inhibitors of hepatitis C virus infection; 340,000 tested, 3.4% active; Potency, µM (titrated, usually from 41.8 µM), without a hit: at the highest dose activity change, negative = inhibition, most hits filed as inhibitors; AID 651820; Huh7.5.1 HCVcc-Cre infection, luciferase reporter, 44 h; also: potency is read from the fitted curve at half-maximal effect; % is scaled to controls: 0 for no effect and ±100 for the full control effect
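1,000 cells/well; 4 h culture; + compound; + HCVcc-Cre (~0.5 moi); 44 h; luciferase substrate, RT 15 min; read 15 sec.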
The depositor's hits bear a star; [ ] = another dose, or the depositor's remark. Unless noted, calls follow the shape of the dose curve; as a rule, active = well fitted curve in the direction sought with a large enough effect; inconclusive = small, poorly fitted or top-dose-only effect, or another doubt; inactive = no such curve, though single readings can be large; an effect the other way counts as inactive or inconclusive.

COc1ccc(/C=N/Nc2nc(=O)[nH]nc2C)cc1OC was read as AMA1 RON2 block 86%, Pf growth 48h inconclusive, CHX counter 33*, Pf growth 96h inconclusive, Shiga toxin inh 66* and HCV inhibitor 12%.
Screening Cc1c(NC(=O)c2cccs2)cccc1-c1nc2ccccc2s1 returned AMA1 RON2 block 12%, Pf growth 48h 30%, CHX counter 18, Pf growth 96h -7%, Shiga toxin inh 23 and HCV inhibitor inconclusive.
O=C(Nc1ccc(Cl)cc1)C1C2C=CC3(O2)C1C(=O)N(CCN1CCCCC1)C3C(=O)NC1CCCCC1 (stereo not drawn) was read as AMA1 RON2 block -11%, Pf growth 48h inconclusive, CHX counter -4, Pf growth 96h inconclusive, Shiga toxin inh 20 and HCV inhibitor inconclusive.
O=C(CNC(=O)c1cccs1)Nc1ccc(N2CCOCC2)cc1 was read as AMA1 RON2 block 5%, Pf growth 48h 74%, Pf growth 96h 94% and HCV inhibitor 10%.
`C=CCn1c(=O)c2c(nc3n2CC(C)CN3CCc2ccccc2)n(C)c1=O` (stereo not drawn) gave AMA1 RON2 block -2%, Pf growth 48h -9%, CHX counter 1, Pf growth 96h inconclusive, Shiga toxin inh -10 and HCV inhibitor -27%.
Screening COc1ccc(-c2csc(C(C)(NC(C)=O)c3ccccc3)n2)cc1 (stereo not drawn) returned AMA1 RON2 block -15%.
COC(=O)c1ccc(CNC(=O)COC(=O)/C=C/c2cccc(OC)c2)cc1 was read as AMA1 RON2 block 9%.
For Cc1ccc(OCCOC(=O)c2cccc(S(=O)(=O)N3CC(C)OC(C)C3)c2)cc1 (stereo not drawn) the results were AMA1 RON2 block -4%, Pf growth 48h 13µM*, Pf growth 96h inconclusive and HCV inhibitor 11µM*.
For Cc1cc(C)c(S(=O)(=O)N2CCN(c3ccc([N+](=O)[O-])c(NCC4CCCO4)c3)CC2)c(C)c1 (stereo not drawn) the results were AMA1 RON2 block inconclusive, Pf growth 48h 29%, CHX counter -2, Pf growth 96h inconclusive, Shiga toxin inh -11 and HCV inhibitor inconclusive.
Screening O=C(Nc1ccncc1)c1cc(-c2ccccc2)nc2ccccc12 returned AMA1 RON2 block 12%.
Screening CCNC(=S)N(Cc1ccc2c(c1)OCO2)C1CC(=O)N(c2ccc(OC)cc2)C1=O (stereo not drawn) returned AMA1 RON2 block -26%, Pf growth 48h inconclusive, CHX counter -2, Pf growth 96h inconclusive, Shiga toxin inh -8 and HCV inhibitor inconclusive.
Screening COCCN(C(=O)CSc1cc(C)c2ccccc2n1)c1c(N)n(CC(C)C)c(=O)[nH]c1=O returned AMA1 RON2 block -4%[11.6 µM], Pf growth 48h 17%, Pf growth 96h 33% and HCV inhibitor 13%.
For COc1cccc(-c2cc(C(=O)N3CCCc4ccccc43)no2)c1 the results were AMA1 RON2 block 46%, Pf growth 48h inconclusive, CHX counter 28*, Pf growth 96h inconclusive, Shiga toxin inh 46* and HCV inhibitor -5%.
COc1cc2c(cc1OC)C(c1ccccc1)N(C(=O)c1ccccc1)CC2 (stereo not drawn) was read as AMA1 RON2 block -3%, Pf growth 48h inconclusive, CHX counter -2, Pf growth 96h -1% and HCV inhibitor inconclusive.
`CC1CC1C(=O)OCC(=O)Nc1ncc(Cl)cc1Cl` (stereo not drawn) gave AMA1 RON2 block -22%, Pf growth 48h -19%, Pf growth 96h 16% and HCV inhibitor -1%.
`FC(F)(F)c1cccc(Cn2c3[n+](c4ccc(C(F)(F)F)cc42)CCCCC3)c1` gave AMA1 RON2 block 5%, Pf growth 48h 4.1µM*, CHX counter -3, Pf growth 96h inconclusive, Shiga toxin inh 27 and HCV inhibitor 23%.
`CCc1ccc(C(C)(O)C(CN2CCOCC2)c2ccccc2)cc1` (stereo not drawn) gave AMA1 RON2 block -2%, Pf growth 48h inconclusive, CHX counter 2, Pf growth 96h 203%, Shiga toxin inh -8 and HCV inhibitor 0%.
Screening CC1=C(C(=O)Nc2ccccn2)C(c2ccccc2Cl)NC(=S)N1 (stereo not drawn) returned AMA1 RON2 block 2%, Pf growth 48h 73%, CHX counter 40*, Pf growth 96h inconclusive, Shiga toxin inh 100* and HCV inhibitor 12%.
O=C(O)c1ccc(CN2C[C@@H](CO)O[C@@H](n3cnc4c(NCc5ccco5)ncnc43)C2)cc1 was read as AMA1 RON2 block -6%.
Screening Cc1cccc(-n2ccnc2SCC(=O)Nc2ccc3c(c2)OCCO3)c1 returned AMA1 RON2 block -11%, Pf growth 48h 2%, CHX counter 27*, Pf growth 96h inconclusive, Shiga toxin inh -2 and HCV inhibitor -13%.
O=C(Cc1c[nH]c2ccccc12)Nc1nc2ccccc2[nH]1 was read as AMA1 RON2 block 21%, Pf growth 48h 19%, CHX counter 26*, Pf growth 96h inconclusive, Shiga toxin inh 74* and HCV inhibitor 10%.
`CCCCNC(=O)C1(C)CCC(=O)N1C1CCN(Cc2ccccc2)CC1` (stereo not drawn) gave AMA1 RON2 block 3%.
COc1ccnc(Oc2ccccc2)c1C(N)=O was read as AMA1 RON2 block -18%, Pf growth 48h 7%, CHX counter 4, Pf growth 96h -8%, Shiga toxin inh -9 and HCV inhibitor 15%.
Screening Cc1sc2nc(C3CC3)nc(N3CCN(S(=O)(=O)c4ccc(F)cc4)CC3)c2c1C returned AMA1 RON2 block 0%, Pf growth 48h 10µM*, CHX counter -3, Pf growth 96h 16%, Shiga toxin inh -15 and HCV inhibitor inconclusive.
`CCOC(=O)C1(CC2CC2)CCN(Cc2cnc(-c3ccccc3C)nc2)CC1` gave AMA1 RON2 block 4%, Pf growth 48h 13µM*, CHX counter 6, Pf growth 96h inconclusive, Shiga toxin inh 6 and HCV inhibitor inconclusive.
For Cc1ccn2c(CNCC3OCCc4ccccc43)c(C(=O)N3CCCCCC3)nc2c1 (stereo not drawn) the results were AMA1 RON2 block 1%, Pf growth 48h inconclusive, CHX counter -1, Pf growth 96h 25%, Shiga toxin inh 2 and HCV inhibitor -12%.
CNC(=O)c1ccc(=O)n(Cc2cccc(C(F)(F)F)c2)c1 was read as AMA1 RON2 block -13%, Pf growth 48h 2.9µM*, CHX counter -5, Pf growth 96h 2%, Shiga toxin inh -6 and HCV inhibitor 4%.
Screening CCOc1ccc(/C=N/NC(=S)NC2CC3CC2C2C=CCC32)cc1 (stereo not drawn) returned AMA1 RON2 block 45%, Pf growth 48h 4.1µM*, CHX counter 4, Pf growth 96h 0.66µM*, Shiga toxin inh 10 and HCV inhibitor -9%.
`O=C(NC(c1ccccc1)c1ccsc1)C1CCN(CCOc2ccc(Cl)cc2Cl)CC1` (stereo not drawn) gave AMA1 RON2 block 0%.
